This is a sample that favours compounds with a hit; in the whole collection about 1.6% have one here.
Myeloid diff MLP = compounds promoting myeloid differentiation; ER-HoxA9 myeloid progenitors, lysozyme-GFP differentiation, flow cytometry; 1% of 360,000 active; calls only at 10 µM; AID 624256;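 active means normalized GFP-positive differentiation at or above the plate's own cutoff, the solvent-only control mean plus 3 SD; inconclusive means no clear call, values can overlap the other calls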;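 further: cells exposed to compound for four days before flow analysis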
RAD54 inh = blocks human RAD54 Holliday junction branch migration; Q92698; inhibition, % at 10.4 µM; FAM/BHQ fluorescence; AID 602329; 0.14% of 360,000 active;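 active means mean normalized replicate activity at least 40 and at least half of replicates scoring 40 or more; inconclusive means only one of the two criteria met; inactive means mean below 40 and under half of replicates reaching 40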;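 further: inhibitors cause a drop in the FAM fluorescence signal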
Target sequence (Q92698 whole entry, looked up): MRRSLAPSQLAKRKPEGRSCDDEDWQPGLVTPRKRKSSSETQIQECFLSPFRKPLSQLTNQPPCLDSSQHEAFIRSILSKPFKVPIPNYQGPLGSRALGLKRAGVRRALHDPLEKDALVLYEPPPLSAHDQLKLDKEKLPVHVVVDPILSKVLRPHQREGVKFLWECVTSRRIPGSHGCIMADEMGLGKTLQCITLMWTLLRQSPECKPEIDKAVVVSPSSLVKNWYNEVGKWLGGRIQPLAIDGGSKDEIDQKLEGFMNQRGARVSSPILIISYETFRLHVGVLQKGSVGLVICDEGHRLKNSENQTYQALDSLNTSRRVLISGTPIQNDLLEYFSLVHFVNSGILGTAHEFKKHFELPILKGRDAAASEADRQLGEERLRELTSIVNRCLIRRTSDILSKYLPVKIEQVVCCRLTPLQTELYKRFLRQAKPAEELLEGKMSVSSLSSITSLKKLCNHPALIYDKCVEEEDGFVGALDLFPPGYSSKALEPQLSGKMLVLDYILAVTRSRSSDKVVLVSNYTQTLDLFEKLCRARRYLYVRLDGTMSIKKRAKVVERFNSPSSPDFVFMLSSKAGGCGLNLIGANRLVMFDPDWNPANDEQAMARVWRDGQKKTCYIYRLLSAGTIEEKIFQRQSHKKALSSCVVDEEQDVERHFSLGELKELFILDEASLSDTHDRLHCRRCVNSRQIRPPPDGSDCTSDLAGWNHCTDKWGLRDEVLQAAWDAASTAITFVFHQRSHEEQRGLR
Vif imaging = inhibitors of HIV Vif; HEK293T cells, Vif self-association by quenched fluorescence, imaging, 24 h; inhibition, % at 7.49 µM; 0.35% of 340,000 active; AID 602346; in the data active means inhibition above about 50%, passing the limit was not always enough; inconclusive means no clear call, values can overlap the other calls; inactive means below about 31%
N-glyco inh = N-linked glycosylation inhibition; D54 ERlucT glycosylation luciferase reporter, 24 h; percent of 100 nM tunicamycin response; AID 588692; 0.23% of 360,000 active; reporter increase, % at 12.5 µM;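 active means mean luciferase reporter signal, scaled so untreated is 0 and the glycosylation-blocking control 100, at or above a set limit in every replicate; inconclusive means mean reaches the limit but not every replicate does; inactive means mean below the limit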;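 further: luciferase carries N-glycosylation sites so blocking glycosylation raises the light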
ABCB6 inh 2 = human ABCB6 transporter inhibition; Q9NP58; K562-ABCB6 porphyrin accumulation, flow cytometry, 1 h; hits give low values; fluorescence ratio to DMSO, % at 10 µM; 0.19% of 360,000 active; AID 602162;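 active means fluorescence ratio to DMSO below 75%, the collection mean minus 3 SD; inconclusive means too few cells collected in the well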;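 further: signal is porphyrin accumulated inside mitochondria; lower ratio means ABCB6 inhibition with less porphyrin fluorescence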
ABCB6 blocker 1 = blocks the human ABCB6 transporter; shares compounds with ABCB6 inh 2; K562-ABCB6 porphyrin accumulation, flow cytometry, 1 h; hits give low values; ratio response (% of DMSO), % at 10 µM; 700 tested, under 10 active;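 active means repeat-averaged ratio response below 75% of DMSO, the collection mean minus 3 SD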;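 further: median porphyrin fluorescence at 575 nm with 488 nm excitation from mitochondria; lower ratio means less porphyrin signal so ABCB6 inhibition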
Numbers stand for hits; n = inactive; u = inconclusive; x = no result shown.

SMILES	Myeloid diff MLP	RAD54 inh	Vif imaging	N-glyco inh	ABCB6 inh 2	ABCB6 blocker 1
O=C(Nc1ccc2c(c1)OCO2)C1Cc2c(-c3ccc(Cl)cc3)ccnc2O1 (stereo unspecified)	n	n	n	n	n	n
C[C@@H]1CCCCO[C@H](CN(C)Cc2ccc(C(F)(F)F)cc2)[C@H](C)CN([C@H](C)CO)C(=O)c2cc(NS(C)(=O)=O)ccc2O1	x	n	x	x	x	x
CCOc1ccccc1C1N=C(c2ccc(OC)cc2)CC(c2ccccc2O)N1 (stereo unspecified)	n	x	n	n	n	x
Cc1ncc([N+](=O)[O-])n1CC(=O)Nc1cc(Cl)ccc1Cl	n	n	n	n	10	n
COc1ccc(NC(=O)COC(=O)CCCC2=NS(=O)(=O)c3ccccc3N2)cc1	u	n	n	n	n	n
COc1ccc(-c2ccc(C(=O)NCc3ccncc3)c3occc23)c(C)c1	n	n	n	n	69	n
O=C(CC1C(=O)NCCN1C(=O)Nc1ccccc1)Nc1ccc(F)cc1 (stereo unspecified)	n	x	n	n	n	x
NC(=S)Cc1nc2n(n1)Cc1ccccc1-2	n	n	n	n	70	n
O=C(Cc1cccs1)N1CCC(c2nc3c(nnn3Cc3ccccc3Cl)c(=O)[nH]2)CC1	n	n	n	n	64	n
O=C(NCc1ccco1)c1c2c(nc3ccccc13)CCC2	n	n	x	n	74	n
O=C(Nc1ccc(F)c(Cl)c1)C1Cc2c(-c3cccc(F)c3)ccnc2O1 (stereo unspecified)	n	n	n	n	72	n
COc1cccc(CNCCO)c1OCc1ccc(Cl)cc1	n	x	n	n	74	n
Cn1nc(C(F)(F)F)c(-c2cccc(C(F)(F)F)c2)c1NC(=O)Nc1ccc(F)cc1	n	n	n	n	11	n
N#Cc1cccc(NC(=O)N2CCC(c3nc4c(nnn4Cc4cccc(Cl)c4)c(=O)[nH]3)CC2)c1	n	n	n	n	n	n
CCN(C[C@H]1N[C@@](Cc2ccccc2)(C(=O)OC)[C@H]2C(=O)N(Cc3ccccc3)C(=O)[C@@H]12)S(=O)(=O)c1ccc(OC)cc1	n	n	n	n	n	x
COc1ccc(OC)c(NC(=O)C2CCN(c3cc(-c4ccccc4)nc4ncnn34)CC2)c1	n	n	n	n	n	x
Cc1cc(C)cc(N(C(=O)c2csnn2)C(C(=O)NC2CCCC2)c2cccnc2)c1 (stereo unspecified)	n	n	n	n	74	n
CCC(C)N1CCN(C(=O)C2CCN(S(=O)(=O)c3c(C)noc3/C=C/c3ccco3)CC2)CC1 (stereo unspecified)	u	n	n	n	n	x
Cc1noc(C)c1S(=O)(=O)N1CCC(C(=O)O)CC1	n	n	n	n	n	n
CCCS(=O)(=O)NC(=O)C1(C)CCN(C(=O)c2ccc(C(F)(F)F)cc2)C1 (stereo unspecified)	n	n	n	n	70	n
CC1(C(=O)NS(=O)(=O)c2cccc(F)c2)CCN1C(=O)Cc1ccccc1Cl (stereo unspecified)	n	n	n	n	n	n
CCOC(=O)c1ccc(NC(=O)CSc2nnc(CNC(=O)c3ccco3)o2)cc1	n	n	n	n	14	n
CCCN(CCC)CCCNC(=O)c1cc2cc3ccc(Cl)cc3nc2o1	n	n	n	n	73	n
CC1Cc2ccccc2N1C1=NS(=O)(=O)c2ccccc21 (stereo unspecified)	n	n	n	n	73	n
CNC(=O)c1c[nH]n2c(=O)c(Cc3ccccc3F)c(C)nc12	n	n	n	n	n	n
SMILES	Myeloid diff MLP	RAD54 inh	Vif imaging	N-glyco inh	ABCB6 inh 2	ABCB6 blocker 1
COc1ccc(Cc2c(-c3ccc(C)cc3)nc3c4ccccc4ccn23)c(C)c1	n	n	n	n	n	x
COc1ccc(NC(=O)N(C)C[C@H]2Oc3c(NC(=O)c4ccc(-c5nccs5)cc4)cccc3C(=O)N([C@H](C)CO)C[C@@H]2C)cc1	x	n	x	x	x	x
C[C@@H]1CCCCO[C@H](CN(C)Cc2ccc(C(=O)O)cc2)[C@H](C)CN([C@H](C)CO)C(=O)c2cc(NC(=O)CCC(F)(F)F)ccc2O1	x	n	x	x	x	x
COCC(=O)Nc1ccc2c(c1)C(=O)N(C)[C@@H]1CC[C@H](CC(=O)OC)O[C@H]1CO2	x	n	x	x	x	x
Cc1cc(C)cc(CC(=O)N2CCC2(C)C(=O)NS(=O)(=O)c2ccc(Br)cc2)c1 (stereo unspecified)	n	n	n	n	n	n
COc1cccc(-c2ccc3c(c2)[C@@H]2[C@@H](CCN2S(=O)(=O)c2cccc(OC)c2)[C@@H](CO)N3)c1	x	n	x	x	x	x
O=C(Nc1ccc(Cl)c(Cl)c1)N[C@@H]1CC[C@@H](CCn2cc(C3CC3)nn2)O[C@@H]1CO	x	n	x	x	x	x
COc1ccc(N2CCN(c3ncccc3C#N)CC2)cc1	n	x	n	n	74	n
Cc1cc(C)cc(CC(=O)N2CCC2(C)C(=O)NS(=O)(=O)c2cccc(F)c2)c1 (stereo unspecified)	n	n	n	n	n	n
Cc1ccc(C(=O)OCC(=O)c2c[nH]c3ccccc23)cc1S(=O)(=O)N1CCCCC1	n	n	n	n	70	n
COc1cccc(NC(=O)COC(=O)CCCC2=NS(=O)(=O)c3ccccc3N2)c1	n	n	n	n	14	n
N#Cc1ccsc1NC(=O)COC(=O)c1ccc(NC(N)=O)cc1	n	n	n	n	74	n
CCn1c(C(=O)N2CCCC(C(=O)NCCCc3ccccc3)C2)cc2sccc21 (stereo unspecified)	n	x	n	n	n	x
Cc1noc(C)c1NC(=O)Nc1ccc2c(c1)C(=O)N([C@H](C)CO)C[C@@H](C)[C@H](CN(C)S(=O)(=O)c1c(C)noc1C)OCCCC[C@@H](C)O2	x	n	x	x	x	x
O=C(C[C@H]1C[C@@H]2c3cc(NC(=O)c4cccnc4)ccc3O[C@@H]2[C@@H](CO)O1)NCCN1CCCCC1	x	n	x	x	x	x
CC(=O)Nc1sc(N/N=C/c2ccccc2)nc1-c1ccc(C)cc1	n	x	n	n	n	x
Cc1nc(C)c(-c2csc(Nc3ccccn3)n2)s1	n	n	n	n	n	x
C[C@@H]1CN([C@@H](C)CO)C(=O)Cc2cc(NS(C)(=O)=O)ccc2O[C@@H]1CN(C)C(=O)NC1CCCCC1	x	n	x	x	x	x
CC(=O)Nc1ccc2c(c1)C(=O)N(C)[C@@H]1CC[C@H](CC(=O)N3CCc4ccccc4C3)O[C@@H]1CO2	x	n	x	x	x	x
CCN(CC)C1=CC(=[N+]2CCCC2)CC(C)(C)C1	n	n	n	n	67	n
C[C@H]1CN([C@@H](C)CO)C(=O)c2cc(NS(=O)(=O)c3cn(C)cn3)ccc2O[C@@H]1CN(C)Cc1ccc(C(=O)O)cc1	x	n	x	x	x	x
Cc1nn(Cc2c(F)c(F)c(F)c(F)c2F)c(C)c1NC(=O)c1c(-c2ccccc2)nn(-c2ccccc2)c1C	n	n	n	n	38	n
CCOC(=O)c1ccc(S(=O)(=O)N2CC(=O)Nc3ccccc32)cc1	n	n	n	n	68	n
Cc1cc(C(=O)N/N=C/c2ccco2)c2ccccc2n1	n	x	n	n	n	x
